Results from the supplement of paper PMC11732987, “Enantioselective OTUD7B fragment discovery through chemoproteomics screening and high-throughput optimisation” (Communications Chemistry, 2025).

Tests used:
Experiment in all cases: log2 ratio of Biotin-Ahx-Ub-VS probe labelling (fragment/DMSO); higher = less target engagement (more negative = stronger competition), active = hit call of the paper (q ≤ 0.05, log2 ratio ≤ -1)
Settings in all cases: compound concentration: 200 uM; treatment time: 3 h
USP42 = biological target: T1, USP42 (UniProt Q9H9J4)
T1 sequence (whole entry): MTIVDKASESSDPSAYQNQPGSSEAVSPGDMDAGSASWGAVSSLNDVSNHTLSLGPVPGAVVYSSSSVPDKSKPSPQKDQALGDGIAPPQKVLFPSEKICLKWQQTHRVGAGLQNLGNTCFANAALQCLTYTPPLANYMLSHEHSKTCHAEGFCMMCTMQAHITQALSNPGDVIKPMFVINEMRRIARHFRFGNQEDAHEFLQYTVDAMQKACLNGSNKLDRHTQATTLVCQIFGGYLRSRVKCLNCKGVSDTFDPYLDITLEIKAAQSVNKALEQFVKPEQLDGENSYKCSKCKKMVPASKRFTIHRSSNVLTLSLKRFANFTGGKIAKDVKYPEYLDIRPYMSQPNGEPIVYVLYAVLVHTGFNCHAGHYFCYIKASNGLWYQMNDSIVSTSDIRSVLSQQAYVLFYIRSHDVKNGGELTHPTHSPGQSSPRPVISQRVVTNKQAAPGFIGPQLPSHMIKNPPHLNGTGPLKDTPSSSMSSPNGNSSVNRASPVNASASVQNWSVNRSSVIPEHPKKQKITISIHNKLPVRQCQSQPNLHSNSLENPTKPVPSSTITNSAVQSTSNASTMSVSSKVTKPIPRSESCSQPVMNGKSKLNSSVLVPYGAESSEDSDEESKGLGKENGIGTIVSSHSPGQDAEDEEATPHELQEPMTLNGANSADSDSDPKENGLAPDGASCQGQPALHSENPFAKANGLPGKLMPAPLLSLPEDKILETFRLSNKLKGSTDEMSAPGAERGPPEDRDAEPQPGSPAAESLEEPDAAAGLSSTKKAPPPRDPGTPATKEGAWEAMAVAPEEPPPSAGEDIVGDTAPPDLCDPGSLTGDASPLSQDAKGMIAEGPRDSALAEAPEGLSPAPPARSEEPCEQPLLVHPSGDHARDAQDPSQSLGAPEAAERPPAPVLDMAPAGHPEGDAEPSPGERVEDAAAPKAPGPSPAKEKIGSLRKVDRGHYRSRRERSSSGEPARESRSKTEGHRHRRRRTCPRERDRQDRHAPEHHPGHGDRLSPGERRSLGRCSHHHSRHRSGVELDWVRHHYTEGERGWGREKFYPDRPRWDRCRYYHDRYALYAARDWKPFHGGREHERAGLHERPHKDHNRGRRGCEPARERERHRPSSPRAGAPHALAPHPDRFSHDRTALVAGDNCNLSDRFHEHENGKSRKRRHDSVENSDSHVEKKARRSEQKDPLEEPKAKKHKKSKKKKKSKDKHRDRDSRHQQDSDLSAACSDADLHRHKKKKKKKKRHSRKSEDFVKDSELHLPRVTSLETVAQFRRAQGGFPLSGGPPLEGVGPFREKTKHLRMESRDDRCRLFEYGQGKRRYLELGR
Method in brief: (§1)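 HEK293T lysate (495 µg per sample, in Tris/CHAPS/IGEPAL buffer with protease inhibitors) was treated in triplicate with fragment at 200 µM or with DMSO for 3 h. It was then treated with Biotin-Ahx-Ub-VS (0.5 µM final) for 1 h. Labelled DUBs were NeutrAvidin-enriched, digested with LysC and trypsin, and run by diaPASEF LC-MS/MS. Spectronaut label-free quantities were global-median-normalised. Values are average log2 ratios fragment/DMSO by unpaired t-test, using proteins with ≥2 unique peptides.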

USP46 = USP46 (UniProt P62068)
USP46, sequence (P62068 whole entry): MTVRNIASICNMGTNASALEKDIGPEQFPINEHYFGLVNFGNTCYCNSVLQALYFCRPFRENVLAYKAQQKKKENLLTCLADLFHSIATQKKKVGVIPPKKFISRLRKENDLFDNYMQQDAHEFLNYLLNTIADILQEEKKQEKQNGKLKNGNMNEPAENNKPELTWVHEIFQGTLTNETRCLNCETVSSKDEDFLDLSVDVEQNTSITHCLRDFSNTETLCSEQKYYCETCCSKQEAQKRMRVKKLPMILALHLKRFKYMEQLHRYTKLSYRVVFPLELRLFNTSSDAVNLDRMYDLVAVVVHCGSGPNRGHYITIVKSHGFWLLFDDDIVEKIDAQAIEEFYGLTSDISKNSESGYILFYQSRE
Method in brief: as §1

USP47 = biological target: T2, USP47 (UniProt Q96K76)
T2 sequence (whole entry): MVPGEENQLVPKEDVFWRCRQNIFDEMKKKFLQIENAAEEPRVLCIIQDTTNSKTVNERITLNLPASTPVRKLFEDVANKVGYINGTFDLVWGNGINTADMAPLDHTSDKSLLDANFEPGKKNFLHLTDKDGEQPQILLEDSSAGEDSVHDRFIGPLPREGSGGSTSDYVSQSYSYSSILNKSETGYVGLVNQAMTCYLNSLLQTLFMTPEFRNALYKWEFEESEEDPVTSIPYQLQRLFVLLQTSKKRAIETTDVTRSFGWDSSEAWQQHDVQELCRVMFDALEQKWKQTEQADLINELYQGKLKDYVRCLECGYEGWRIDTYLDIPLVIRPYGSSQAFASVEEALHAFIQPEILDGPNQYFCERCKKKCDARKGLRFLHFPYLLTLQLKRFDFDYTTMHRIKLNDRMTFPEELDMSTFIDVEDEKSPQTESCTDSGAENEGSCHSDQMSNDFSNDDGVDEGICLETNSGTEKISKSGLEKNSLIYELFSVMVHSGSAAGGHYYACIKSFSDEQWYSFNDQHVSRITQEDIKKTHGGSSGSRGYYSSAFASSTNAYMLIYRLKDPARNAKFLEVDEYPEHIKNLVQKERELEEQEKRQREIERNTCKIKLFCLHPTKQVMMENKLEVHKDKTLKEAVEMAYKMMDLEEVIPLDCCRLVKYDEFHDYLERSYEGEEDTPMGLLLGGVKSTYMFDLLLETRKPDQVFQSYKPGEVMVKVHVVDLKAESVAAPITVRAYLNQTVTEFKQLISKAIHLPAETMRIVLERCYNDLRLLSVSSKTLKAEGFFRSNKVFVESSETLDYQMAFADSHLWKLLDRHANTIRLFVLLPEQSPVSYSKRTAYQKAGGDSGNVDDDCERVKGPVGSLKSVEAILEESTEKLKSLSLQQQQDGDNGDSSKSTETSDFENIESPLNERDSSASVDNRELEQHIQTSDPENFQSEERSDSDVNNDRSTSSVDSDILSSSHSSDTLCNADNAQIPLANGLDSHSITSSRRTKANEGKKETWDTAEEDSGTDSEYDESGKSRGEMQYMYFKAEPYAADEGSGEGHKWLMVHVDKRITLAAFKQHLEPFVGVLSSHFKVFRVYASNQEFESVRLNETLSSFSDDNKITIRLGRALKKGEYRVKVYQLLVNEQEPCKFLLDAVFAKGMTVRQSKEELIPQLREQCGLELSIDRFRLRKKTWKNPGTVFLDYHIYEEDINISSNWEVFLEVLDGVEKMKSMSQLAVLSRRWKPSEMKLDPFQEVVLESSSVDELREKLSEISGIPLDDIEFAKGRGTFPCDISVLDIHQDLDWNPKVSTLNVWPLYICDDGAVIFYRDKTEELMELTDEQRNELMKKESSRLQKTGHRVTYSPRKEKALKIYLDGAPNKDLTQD
Method in brief: as §1

USP48 = biological target: T3, USP48 (UniProt Q86UV5)
T3 sequence (whole entry): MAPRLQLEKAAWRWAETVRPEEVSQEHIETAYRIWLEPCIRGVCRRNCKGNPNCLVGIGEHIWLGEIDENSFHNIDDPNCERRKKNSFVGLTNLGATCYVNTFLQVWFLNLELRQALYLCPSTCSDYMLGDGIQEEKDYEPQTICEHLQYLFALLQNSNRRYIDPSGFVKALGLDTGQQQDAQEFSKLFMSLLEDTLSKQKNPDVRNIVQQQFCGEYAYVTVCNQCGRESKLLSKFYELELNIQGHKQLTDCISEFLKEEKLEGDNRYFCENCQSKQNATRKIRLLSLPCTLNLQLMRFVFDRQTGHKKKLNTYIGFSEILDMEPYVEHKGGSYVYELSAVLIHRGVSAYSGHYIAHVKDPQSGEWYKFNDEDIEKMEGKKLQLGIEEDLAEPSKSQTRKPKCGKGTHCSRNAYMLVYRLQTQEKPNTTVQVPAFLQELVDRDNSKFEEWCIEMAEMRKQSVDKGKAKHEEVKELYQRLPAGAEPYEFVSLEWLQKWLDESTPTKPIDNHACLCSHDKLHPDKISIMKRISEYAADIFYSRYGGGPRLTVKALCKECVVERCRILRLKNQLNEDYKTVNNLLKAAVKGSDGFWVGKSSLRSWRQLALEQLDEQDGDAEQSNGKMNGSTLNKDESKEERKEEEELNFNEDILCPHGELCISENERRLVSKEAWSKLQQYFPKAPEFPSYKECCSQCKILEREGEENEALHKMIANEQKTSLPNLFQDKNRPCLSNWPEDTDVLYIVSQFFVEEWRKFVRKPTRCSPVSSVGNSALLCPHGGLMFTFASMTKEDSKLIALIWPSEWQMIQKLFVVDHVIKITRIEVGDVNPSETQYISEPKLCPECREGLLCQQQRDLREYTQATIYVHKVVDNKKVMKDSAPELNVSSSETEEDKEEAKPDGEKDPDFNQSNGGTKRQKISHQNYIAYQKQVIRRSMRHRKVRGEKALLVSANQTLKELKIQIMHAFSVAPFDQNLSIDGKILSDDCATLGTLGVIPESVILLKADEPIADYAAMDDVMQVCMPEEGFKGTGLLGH
Method in brief: as §1

USP5 = biological target: T4, USP5 (UniProt P45974)
T4 sequence (whole entry): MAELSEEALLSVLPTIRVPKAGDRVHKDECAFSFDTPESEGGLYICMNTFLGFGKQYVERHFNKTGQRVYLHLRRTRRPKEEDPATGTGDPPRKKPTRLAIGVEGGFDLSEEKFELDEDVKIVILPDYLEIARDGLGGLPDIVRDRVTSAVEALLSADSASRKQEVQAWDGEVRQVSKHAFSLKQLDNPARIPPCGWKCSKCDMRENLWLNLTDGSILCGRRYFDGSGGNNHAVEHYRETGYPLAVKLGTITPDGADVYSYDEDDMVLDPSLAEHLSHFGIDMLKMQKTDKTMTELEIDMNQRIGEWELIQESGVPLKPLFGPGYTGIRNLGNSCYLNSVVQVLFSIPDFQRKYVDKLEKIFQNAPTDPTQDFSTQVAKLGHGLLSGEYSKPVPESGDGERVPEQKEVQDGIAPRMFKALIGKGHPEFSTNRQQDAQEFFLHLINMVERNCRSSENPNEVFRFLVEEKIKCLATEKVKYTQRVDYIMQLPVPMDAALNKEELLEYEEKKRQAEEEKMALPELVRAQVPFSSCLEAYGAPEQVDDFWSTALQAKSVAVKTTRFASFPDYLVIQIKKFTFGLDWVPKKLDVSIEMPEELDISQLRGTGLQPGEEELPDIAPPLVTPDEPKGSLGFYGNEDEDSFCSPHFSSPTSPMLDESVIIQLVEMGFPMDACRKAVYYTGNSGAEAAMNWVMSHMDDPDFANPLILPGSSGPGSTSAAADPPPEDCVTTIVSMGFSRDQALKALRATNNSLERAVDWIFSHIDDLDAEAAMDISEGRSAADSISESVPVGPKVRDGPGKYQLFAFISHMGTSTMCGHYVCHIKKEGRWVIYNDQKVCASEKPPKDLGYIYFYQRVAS
Method in brief: as §1

USP54 = USP54 (UniProt Q70EL1)
USP54, sequence (Q70EL1 whole entry): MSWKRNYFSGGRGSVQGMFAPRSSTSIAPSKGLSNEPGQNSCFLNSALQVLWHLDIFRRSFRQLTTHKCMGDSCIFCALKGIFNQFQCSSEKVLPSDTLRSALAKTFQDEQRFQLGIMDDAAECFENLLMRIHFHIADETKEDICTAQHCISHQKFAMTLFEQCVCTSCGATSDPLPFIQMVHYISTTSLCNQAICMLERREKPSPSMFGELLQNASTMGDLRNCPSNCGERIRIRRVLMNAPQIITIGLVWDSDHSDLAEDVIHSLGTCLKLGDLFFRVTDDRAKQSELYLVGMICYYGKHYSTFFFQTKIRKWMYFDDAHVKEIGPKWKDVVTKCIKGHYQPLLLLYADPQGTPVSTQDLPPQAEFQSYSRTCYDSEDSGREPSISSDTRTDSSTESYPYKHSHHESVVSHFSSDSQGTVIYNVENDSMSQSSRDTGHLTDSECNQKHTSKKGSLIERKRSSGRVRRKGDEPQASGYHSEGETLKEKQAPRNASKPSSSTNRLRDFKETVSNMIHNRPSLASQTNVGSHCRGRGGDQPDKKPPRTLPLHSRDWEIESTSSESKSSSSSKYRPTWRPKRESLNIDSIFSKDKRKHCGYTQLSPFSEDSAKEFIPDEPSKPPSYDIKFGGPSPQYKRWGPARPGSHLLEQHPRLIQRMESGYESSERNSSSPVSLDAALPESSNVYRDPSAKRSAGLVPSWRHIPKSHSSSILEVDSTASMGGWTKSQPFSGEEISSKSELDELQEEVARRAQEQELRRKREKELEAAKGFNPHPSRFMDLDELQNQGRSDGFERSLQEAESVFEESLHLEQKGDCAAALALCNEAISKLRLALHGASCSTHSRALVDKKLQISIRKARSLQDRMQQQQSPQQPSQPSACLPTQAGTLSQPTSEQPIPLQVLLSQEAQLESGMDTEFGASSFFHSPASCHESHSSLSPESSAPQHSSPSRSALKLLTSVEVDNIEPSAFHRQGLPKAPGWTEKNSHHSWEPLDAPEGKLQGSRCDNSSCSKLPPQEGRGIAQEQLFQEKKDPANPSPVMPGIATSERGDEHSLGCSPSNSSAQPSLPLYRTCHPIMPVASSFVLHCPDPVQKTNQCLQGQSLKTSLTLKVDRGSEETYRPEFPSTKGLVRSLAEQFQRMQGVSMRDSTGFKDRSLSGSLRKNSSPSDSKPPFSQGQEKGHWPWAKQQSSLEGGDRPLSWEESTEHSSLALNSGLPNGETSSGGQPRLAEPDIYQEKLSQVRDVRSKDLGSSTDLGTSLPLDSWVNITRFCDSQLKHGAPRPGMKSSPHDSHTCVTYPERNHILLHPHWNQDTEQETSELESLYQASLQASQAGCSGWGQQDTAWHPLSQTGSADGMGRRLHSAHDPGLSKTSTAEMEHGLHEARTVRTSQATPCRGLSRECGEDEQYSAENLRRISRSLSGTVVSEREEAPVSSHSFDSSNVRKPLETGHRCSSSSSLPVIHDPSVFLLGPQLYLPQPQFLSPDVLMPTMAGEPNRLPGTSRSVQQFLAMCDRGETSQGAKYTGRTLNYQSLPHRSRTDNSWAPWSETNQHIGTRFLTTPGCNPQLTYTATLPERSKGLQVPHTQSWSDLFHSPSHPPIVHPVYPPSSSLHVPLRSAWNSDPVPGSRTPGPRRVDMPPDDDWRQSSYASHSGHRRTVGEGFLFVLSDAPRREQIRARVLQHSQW
Method in brief: as §1

USP7 = USP7 (UniProt Q93009)
USP7, sequence (Q93009 whole entry, looked up): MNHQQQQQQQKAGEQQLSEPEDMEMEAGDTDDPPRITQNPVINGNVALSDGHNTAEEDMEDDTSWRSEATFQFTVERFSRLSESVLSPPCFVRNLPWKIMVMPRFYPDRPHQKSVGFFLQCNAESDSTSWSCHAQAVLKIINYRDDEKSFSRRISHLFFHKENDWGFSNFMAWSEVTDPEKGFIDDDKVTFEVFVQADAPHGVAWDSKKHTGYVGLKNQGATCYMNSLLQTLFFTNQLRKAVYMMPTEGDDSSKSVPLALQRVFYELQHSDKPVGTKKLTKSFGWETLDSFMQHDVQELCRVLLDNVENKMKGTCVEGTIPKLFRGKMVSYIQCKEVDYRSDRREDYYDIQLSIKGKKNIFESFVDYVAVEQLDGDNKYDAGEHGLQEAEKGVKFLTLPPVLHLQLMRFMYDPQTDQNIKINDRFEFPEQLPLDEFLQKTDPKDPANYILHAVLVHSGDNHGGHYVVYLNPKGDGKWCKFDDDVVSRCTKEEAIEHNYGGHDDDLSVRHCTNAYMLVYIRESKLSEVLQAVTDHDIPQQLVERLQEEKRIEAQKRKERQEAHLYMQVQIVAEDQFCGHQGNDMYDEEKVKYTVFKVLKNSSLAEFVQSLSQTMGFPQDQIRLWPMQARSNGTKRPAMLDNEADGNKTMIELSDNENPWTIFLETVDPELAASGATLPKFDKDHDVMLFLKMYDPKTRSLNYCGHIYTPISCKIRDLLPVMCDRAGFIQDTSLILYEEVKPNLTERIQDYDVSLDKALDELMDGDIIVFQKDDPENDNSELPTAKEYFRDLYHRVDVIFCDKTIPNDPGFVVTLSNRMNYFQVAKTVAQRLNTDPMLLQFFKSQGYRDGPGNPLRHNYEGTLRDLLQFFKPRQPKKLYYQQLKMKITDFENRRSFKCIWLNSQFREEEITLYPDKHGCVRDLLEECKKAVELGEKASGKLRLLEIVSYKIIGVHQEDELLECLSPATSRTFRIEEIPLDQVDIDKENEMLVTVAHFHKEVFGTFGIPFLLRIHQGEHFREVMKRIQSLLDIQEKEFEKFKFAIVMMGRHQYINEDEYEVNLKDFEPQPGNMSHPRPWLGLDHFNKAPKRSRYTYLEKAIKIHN
Method in brief: as §1

USP8 = biological target: T5, USP8 (UniProt P40818)
T5 sequence (whole entry): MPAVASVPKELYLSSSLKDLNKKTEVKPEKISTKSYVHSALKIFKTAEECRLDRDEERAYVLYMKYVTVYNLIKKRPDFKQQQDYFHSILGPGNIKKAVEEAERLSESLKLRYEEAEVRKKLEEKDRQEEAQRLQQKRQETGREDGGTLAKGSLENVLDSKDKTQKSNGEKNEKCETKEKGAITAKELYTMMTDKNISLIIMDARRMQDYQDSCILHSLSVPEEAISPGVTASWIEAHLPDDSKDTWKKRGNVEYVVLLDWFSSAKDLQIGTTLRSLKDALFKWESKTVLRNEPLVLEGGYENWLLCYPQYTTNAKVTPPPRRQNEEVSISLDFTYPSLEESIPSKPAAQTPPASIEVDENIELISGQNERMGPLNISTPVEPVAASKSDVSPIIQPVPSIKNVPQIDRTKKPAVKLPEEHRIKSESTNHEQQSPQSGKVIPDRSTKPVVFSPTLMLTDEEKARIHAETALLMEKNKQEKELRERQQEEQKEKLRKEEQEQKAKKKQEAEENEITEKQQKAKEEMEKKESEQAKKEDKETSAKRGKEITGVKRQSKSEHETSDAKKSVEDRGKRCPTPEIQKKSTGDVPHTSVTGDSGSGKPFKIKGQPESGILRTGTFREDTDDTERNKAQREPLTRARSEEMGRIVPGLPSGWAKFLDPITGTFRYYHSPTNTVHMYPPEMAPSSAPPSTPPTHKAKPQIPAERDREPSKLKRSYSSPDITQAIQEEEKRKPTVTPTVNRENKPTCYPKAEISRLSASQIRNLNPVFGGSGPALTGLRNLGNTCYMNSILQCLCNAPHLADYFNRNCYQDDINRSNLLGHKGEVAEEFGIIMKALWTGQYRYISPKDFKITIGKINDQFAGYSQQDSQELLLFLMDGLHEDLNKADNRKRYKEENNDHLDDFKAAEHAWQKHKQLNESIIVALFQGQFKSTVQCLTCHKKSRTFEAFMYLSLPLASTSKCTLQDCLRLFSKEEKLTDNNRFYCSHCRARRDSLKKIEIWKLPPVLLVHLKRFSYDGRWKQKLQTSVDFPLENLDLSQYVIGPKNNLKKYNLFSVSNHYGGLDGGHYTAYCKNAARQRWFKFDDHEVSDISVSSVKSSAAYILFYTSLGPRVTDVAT
Method in brief: as §1

Measured: log2 ratio of Biotin-Ahx-Ub-VS probe labelling

CS(=O)(=O)c1ccc(NC(=O)CCl)cc1
inactive: USP42 0.0549 | USP46 0.119 | USP47 -0.0487 | USP48 -0.946 | USP5 0.0085 | USP54 0.431 | USP7 -0.156 | USP8 0.012
